Screening data deposited in PubChem by several laboratories.
BCLXL inh – inhibitors of human Bcl-xL, primary screen, biochemical, fluorescence polarization, HTS | GST-Bcl-xL / FITC-Bim BH3 peptide fluorescence polarization | inhibition, % at 10.9 µM | actives 0.7% (n = 320,000);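 active means inhibition above the mean of all tested compounds plus 3 SD, cutoff set per campaign, cut at about 30% in these data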;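 further: 0% = DMSO wells and 100% = unlabeled Bim-BH3 peptide competitor; inhibitors lower millipolarization by displacing the labeled peptide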
GLD-1 RNA inh – GLD-1/TGE RNA complex disruptors, primary screen, biochemical, fluorescence polarization; Female germline-specific tumor suppressor gld-1 (Caenorhabditis elegans), Q17339; purified GLD-1 + fluorescein TGE RNA; inhibition, % at 5.96 µM; actives 0.44% (n = 320,000); AID 2280, 2010;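 active means percent inhibition above a per-plate cutoff, the plate mean of test compounds plus 3 SD, cut at about 30% in these data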;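 further: 0% = DMSO wells with GLD-1 and probe and 100% = wells lacking GLD-1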
Target sequence (Q17339 whole entry, looked up): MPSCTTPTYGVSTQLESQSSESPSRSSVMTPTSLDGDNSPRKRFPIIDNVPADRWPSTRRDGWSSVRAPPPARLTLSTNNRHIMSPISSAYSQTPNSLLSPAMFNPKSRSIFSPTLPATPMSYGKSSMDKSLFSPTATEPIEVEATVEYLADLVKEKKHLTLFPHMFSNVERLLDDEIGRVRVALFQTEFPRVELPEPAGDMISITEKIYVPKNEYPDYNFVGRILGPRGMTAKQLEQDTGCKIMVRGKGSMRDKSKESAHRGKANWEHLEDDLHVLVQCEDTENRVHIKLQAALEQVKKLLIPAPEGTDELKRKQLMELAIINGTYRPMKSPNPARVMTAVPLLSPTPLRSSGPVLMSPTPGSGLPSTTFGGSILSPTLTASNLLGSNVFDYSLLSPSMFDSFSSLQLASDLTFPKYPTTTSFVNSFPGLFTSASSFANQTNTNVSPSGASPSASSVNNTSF
Mcl1-Noxa inh – Mcl-1/Noxa binding inhibitors, primary screen, biochemical, TR-FRET, 1536-well | TR-FRET Mcl-1/Noxa peptide binding, 2 h | AID 1022, 2008 | inhibition, % at 21.7 µM | actives 1.5% (n = 220,000);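 active means compounds that cut the protein-peptide binding signal by more than 50% relative to plate controls in a single-dose test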;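 further: His-tagged Mcl-1 with rhodamine Noxa BH3 peptide and terbium anti-His antibody; 0% = Mcl-1 plus Noxa peptide wells and 100% = peptide-only wells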
MCL1-BIM inh – inhibitors of MCL1 binding to BIM-BH3, primary screen, biochemical, fluorescence polarization; actives 0.68% (n = 320,000); Induced myeloid leukemia cell differentiation protein Mcl-1 (Homo sapiens), Q07820; GST-MCL1 / FITC-Bim-BH3 fluorescence polarization; AID 2057, 2009; inhibition, % at 10.9 µM;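 active means inhibition above the mean inhibition of all tested compounds plus 3 SD, set per campaign, cut at about 40% in these data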;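 further: 0% = DMSO wells and 100% = unlabeled Bim-BH3 peptide control; higher means more loss of mP so more displacement of Bim peptide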
Mcl-1 Bim block – inhibitors of Bim peptide binding to Mcl-1, primary screen, biochemical, bead-based flow cytometry, multiplex | Induced myeloid leukemia cell differentiation protein Mcl-1 (Homo sapiens), Q07820 | Bim peptide-Mcl-1 binding | inhibition, % at 10 µM | actives 0.1% (n = 190,000) | AID 1009, 2008; in the data active means inhibition above about 40%;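 further: 0% = no compound tracer wells and 100% = peptide blocker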
Mcl1-Bid inh – Mcl-1/Bid binding inhibitors, primary screen, biochemical, TR-FRET, 1536-well; TR-FRET Mcl-1/Bid-Dy647 peptide binding; actives 0.97% (n = 220,000); Induced myeloid leukemia cell differentiation protein Mcl-1 (Homo sapiens), Q07820; AID 1021, 2008; inhibition, % at 21.7 µM;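 active means compounds that cut the binding signal by more than half at the single screening dose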;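 further: His-tagged Mcl-1 with europium anti-His antibody binding Bid BH3 peptide; 0% = Mcl-1 plus peptide wells and 100% = peptide-only wells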
Active calls of the source: *; nt = no result given; ! = not confirmed by another sample. Compounds with a hit are over-represented: about 2.3% of the library has one in this group of screens.

SMILES	BCLXL inh	GLD-1 RNA inh	Mcl1-Noxa inh	MCL1-BIM inh	Mcl-1 Bim block	Mcl1-Bid inh
Cc1c(Cl)cccc1NC(=O)C1CC2CCC1C2 (stereo unspecified)	-0.7	0.3	nt	-11.6	nt	nt
Cn1cnc(C(=O)NCc2ccccc2)c1C(=O)NCc1ccccc1	nt	-1.2	nt	nt	nt	nt
COc1ccc(CNC(=O)C2CCC(=O)N(CCCN3CCCC3=O)C2)c(OC)c1 (stereo unspecified)	-3.0	2.8	nt	-3.1	nt	nt
O=C(OCC(O)CO)c1ccccc1Nc1ccnc2cc(Cl)ccc12 (stereo unspecified)	-2.0	3.0	nt	-4.0	nt	nt
O=C(O)CCc1nn2c3ccccc3n(CC(=O)c3ccccc3)c2nc1=O	1.0	-1.1	28.5	-4.4	3.0	73.6*
CCCCN1CC(=O)N2[C@H]3c4ccccc4OC[C@@H]3[C@H](c3ccccc3)[C@]2(C)C1=O	4.9	4.4	nt	4.0	nt	nt
CCn1c(C(=O)NC(C)c2ccc3c(c2)OCCO3)cc2sccc21 (stereo unspecified)	4.1	3.2	-17.3	-1.6	0.0	-22.5
Cc1ccc(C)n1-c1cccc(C(=O)Nc2ccccc2)c1	-7.8	-4.5	15.5	-11.2	nt	-37.7
Cc1ccc(NC(=O)c2ccc(Cl)c(S(=O)(=O)N3CCCCC3)c2)nc1	3.3	5.1	nt	-7.0	nt	nt
O=c1c(Cl)c(N/N=C/c2ccc(Br)cc2)cnn1-c1ccccc1	-24.2	6.6	51.6*	-1.1	-3.0	63.4*
c1cncc(-c2nc(NCc3ccco3)c3ccccc3n2)c1	2.3	-2.7	50.6*	1.0	-2.0	53.2*
COc1cc(C(=O)Nc2ccc(N(C)C)cc2)c([N+](=O)[O-])cc1OC	-0.1	6.6	69.2*	-3.9	1.0	-27.4
CN(Cc1ccccc1)c1ccc(C(CC(N)=O)NC(=O)c2ccccc2)cc1[N+](=O)[O-] (stereo unspecified)	3.3	16.1	nt	-2.0	nt	nt
CCCCSCCCNC(=O)CS(=O)Cc1nc(-c2cccc(C)c2)oc1C (stereo unspecified)	45.3*	4.3	0.1	3.7	1.0	-12.5
Cc1cccc(C(=O)NC(=S)NNC(=O)COc2c(C)cccc2C)c1	6.1	-6.4	-30.1	7.8	-4.0	-99.2
Cc1nc2ccc([N+](=O)[O-])cc2c(=O)n1Cc1ccccc1Br	3.6	7.5	nt	1.1	nt	nt
COc1ccc(-c2csc(NC(=S)NC(=O)c3ccco3)n2)cc1Br	2.3	-5.6	nt	4.3	nt	nt
O=C(NCc1ccc(F)cc1)c1cccc2c1C(=O)c1ccc(N3CCC(Cc4ccccc4)CC3)cc1S2(=O)=O	nt	167.6*	nt	nt	nt	nt
Cc1csc(NC(=O)c2cc(C)nc3ccccc23)n1	-12.6	3.6	24.3	-3.9	0.0	-1.8
CC(=O)c1ccc(OCC(O)CN2CCN(Cc3ccc4c(c3)OCO4)CC2)cc1 (stereo unspecified)	-1.5	2.5	27.8	5.1	0.0	52.1*!
C/C(=N/OC(=O)c1ccc(C)cc1)c1cccs1	5.6	-7.3	2.2	14.3	-1.0	-32.1
CCOC(=O)c1sc(N2C(=O)C(O)=C(C(=O)c3ccco3)C2c2ccc([N+](=O)[O-])cc2)nc1C (stereo unspecified)	5.6	-2.5	nt	4.8	nt	nt
CC(=O)c1ccc2noc(-c3ccc(Cl)cc3)c2c1	3.2	6.6	4.6	1.6	1.0	-34.4
O=C(CN1CCN(c2ccc(O)cc2)CC1)Nc1cc(S(=O)(=O)N2CCCCC2)ccc1Cl	24.8	3.1	69.3*	22.4	1.0	-60.2
COc1ccc(CN2C(=O)/C(=C/c3ccc(-c4ccc(Cl)c(C(=O)O)c4)o3)SC2=S)cc1	nt	nt	91.7*	nt	13.0	99.2*
Cc1cccc2c(N=O)c(O)[nH]c12	8.5	-6.5	55.0*	2.3	nt	-50.2
O=c1c2c(nc3cc(-c4ccc(F)cc4)[nH]n13)CCCC2	7.1	1.1	51.5*	9.1	0.0	-23.8
O=c1oc2cc(O)c(Cl)cc2c2ccccc12	3.0	9.2	53.8*	-2.2	-1.0	-60.8
